This is an account of results in PubChem BioAssay.

The source made the active and inactive calls.

One experiment deals with Albumin (Bos taurus) (UniProt P02769). Description: compounds binding labelled BSA control protein – biochemical, small-molecule microarray, Alexa647 label, 635/667 nm fluorescence, artefact control for SMM control protein annotation, profiling panel (AID 1118).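 Further: score merges 667 nm emission intensity and signal-to-noise per printed compound spot.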 Conditions: BSA-A647 binding, fluorescence 635 nm, higher = more signal.
Sequence of Albumin (Bos taurus) (P02769 whole entry, looked up): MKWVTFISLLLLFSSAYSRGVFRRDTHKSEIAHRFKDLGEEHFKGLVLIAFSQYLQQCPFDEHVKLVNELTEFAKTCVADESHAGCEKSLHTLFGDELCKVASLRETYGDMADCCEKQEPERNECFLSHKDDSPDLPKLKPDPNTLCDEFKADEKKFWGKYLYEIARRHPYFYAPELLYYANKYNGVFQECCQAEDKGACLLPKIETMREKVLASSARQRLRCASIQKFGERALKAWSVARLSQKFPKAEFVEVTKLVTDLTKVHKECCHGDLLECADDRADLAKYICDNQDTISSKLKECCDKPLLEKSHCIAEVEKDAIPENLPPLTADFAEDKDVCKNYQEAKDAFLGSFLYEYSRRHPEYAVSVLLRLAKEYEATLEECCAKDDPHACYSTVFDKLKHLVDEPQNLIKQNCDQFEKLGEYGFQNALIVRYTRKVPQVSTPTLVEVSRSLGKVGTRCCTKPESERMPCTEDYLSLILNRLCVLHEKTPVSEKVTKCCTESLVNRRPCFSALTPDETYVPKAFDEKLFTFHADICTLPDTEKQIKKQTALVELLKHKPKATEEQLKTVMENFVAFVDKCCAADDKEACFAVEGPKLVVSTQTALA
Experiment [1] can be described thus: probe aXIP binding to arrayed compounds – biochemical, NeuroSMM set, 635/667 nm fluorescence, primary screen (AID 1119).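 Further: probe is the protein aXip251-270 applied at 1 µg/mL to compound-printed slides; binding of probe to printed compounds measured as 667 nm fluorescence plus signal to noise.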 As to conditions: small-molecule microarray, higher = more signal, called active from +8 up or from −8 down.
The nature of experiment [2]: probe aNOTCH3 binding on compound microarray – biochemical, small-molecule microarray, 635/667 nm fluorescence, primary screen (AID 1120).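 Further: probe is a biotin-tagged antibody raised against NOTCH3 rather than NOTCH3 protein; score merges spot fluorescence near 667 nm with spot signal to noise.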 Conditions: higher = more signal.
The nature of experiment [3]: probe aNOTCH2 binding on compound microarray – biochemical, small-molecule microarray, 635/667 nm fluorescence, primary screen (AID 1121).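 Further: score merges feature fluorescence read at 667 nm with its signal to noise.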 Conditions: higher = more signal.
Experiment [4] has as its target Carbonic anhydrase 2 (Homo sapiens) (UniProt P00918). In words: compounds binding carbonic anhydrase 2 – biochemical, small-molecule microarray, Alexa647-labelled CAII, profiling panel (AID 1122). As to conditions: CAII-A647 binding fluorescence, higher = more signal.
The nature of experiment [5]: COS7 lysate on small-molecule microarray, probe aHis, 635 nm (AID 1123).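 Further: z-score combines 667nm fluorescence intensity with signal-to-noise per printed compound spot.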 Conditions: COS7 cell lysate, fluorescence, higher = more signal.
A short description of experiment [6]: probe aLAP1 signal on lysate-treated microarray – cell lysate, small-molecule microarray, COS7 lysate, primary screen (AID 1124).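 Further: lysate comes from COS7 cells expressing LAP1 and is applied at 0.3 µg/mL; score merges spot fluorescence near 667 nm with signal-to-noise over triplicate slides.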 As to conditions: probe aLAP1, fluorescence, higher = more signal.
The subject of another experiment is Sam68 (KHDRBS1). Description: compounds binding KHDRBS1 protein – biochemical, small-molecule microarray, 635 nm fluorescence, primary screen (AID 1125).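 Further: score merges 667 nm channel intensity with signal to noise over triplicate slides.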 Conditions: higher = more signal.
Experiment [7] deals with Chordin-like protein 2 (CHRDL2). In words: compounds binding chordin-like 2 – biochemical, small-molecule microarray, 635 nm fluorescence, primary screen (AID 1126).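 Further: printed compound slides probed with Chrdl2 protein at 4 µg/mL for 1 h at 4 C; score merges 667 nm emission intensity with signal to noise over three replicate slides.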 As to conditions: fluorescence 635 nm, higher = more signal.
Experiment [8] concerns the target Concanavalin-A (Canavalia ensiformis) (UniProt P02866). Description: compounds binding concanavalin A lectin – biochemical, small-molecule microarray, Alexa647 label, 635 nm, artefact control for SMM control protein annotation, primary screen (AID 1127).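 Further: z combines 667 nm emission intensity with signal-to-noise across three replicate slides.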 Conditions: ConA-A647 binding fluorescence, higher = more signal.
A short description of experiment [9]: compounds binding Alexa647 anti-His antibody – biochemical, small-molecule microarray, 635 nm fluorescence, artefact control for SMM control protein annotation, primary screen (AID 1128).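 Further: score merges feature fluorescence with signal-to-noise for each printed compound spot.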 Conditions: higher = more signal.
Experiment [10] deals with Human papillomavirus type 1a E7 protein (residues 1-88). Description: HPV1a E7 small-molecule binders, primary screen, biochemical, small-molecule microarray, residues 1-88, 635 nm (AID 1129). As to conditions: small-molecule microarray binding, fluorescence 635 nm; higher = more signal.
The target of experiment [11] is Focal adhesion kinase 1 (Homo sapiens) (UniProt Q05397). Description: PTK2 protein binding on printed compound slides – biochemical, small-molecule microarray, 635/667 nm fluorescence, BSA, DTT, primary screen (AID 1130).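 Further: composite of spot emission at 667 nm and signal to noise over triplicate slides.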 Conditions: 635 nm fluorescence, higher = more signal.
Sequence of Focal adhesion kinase 1 (Homo sapiens) (Q05397 whole entry, looked up): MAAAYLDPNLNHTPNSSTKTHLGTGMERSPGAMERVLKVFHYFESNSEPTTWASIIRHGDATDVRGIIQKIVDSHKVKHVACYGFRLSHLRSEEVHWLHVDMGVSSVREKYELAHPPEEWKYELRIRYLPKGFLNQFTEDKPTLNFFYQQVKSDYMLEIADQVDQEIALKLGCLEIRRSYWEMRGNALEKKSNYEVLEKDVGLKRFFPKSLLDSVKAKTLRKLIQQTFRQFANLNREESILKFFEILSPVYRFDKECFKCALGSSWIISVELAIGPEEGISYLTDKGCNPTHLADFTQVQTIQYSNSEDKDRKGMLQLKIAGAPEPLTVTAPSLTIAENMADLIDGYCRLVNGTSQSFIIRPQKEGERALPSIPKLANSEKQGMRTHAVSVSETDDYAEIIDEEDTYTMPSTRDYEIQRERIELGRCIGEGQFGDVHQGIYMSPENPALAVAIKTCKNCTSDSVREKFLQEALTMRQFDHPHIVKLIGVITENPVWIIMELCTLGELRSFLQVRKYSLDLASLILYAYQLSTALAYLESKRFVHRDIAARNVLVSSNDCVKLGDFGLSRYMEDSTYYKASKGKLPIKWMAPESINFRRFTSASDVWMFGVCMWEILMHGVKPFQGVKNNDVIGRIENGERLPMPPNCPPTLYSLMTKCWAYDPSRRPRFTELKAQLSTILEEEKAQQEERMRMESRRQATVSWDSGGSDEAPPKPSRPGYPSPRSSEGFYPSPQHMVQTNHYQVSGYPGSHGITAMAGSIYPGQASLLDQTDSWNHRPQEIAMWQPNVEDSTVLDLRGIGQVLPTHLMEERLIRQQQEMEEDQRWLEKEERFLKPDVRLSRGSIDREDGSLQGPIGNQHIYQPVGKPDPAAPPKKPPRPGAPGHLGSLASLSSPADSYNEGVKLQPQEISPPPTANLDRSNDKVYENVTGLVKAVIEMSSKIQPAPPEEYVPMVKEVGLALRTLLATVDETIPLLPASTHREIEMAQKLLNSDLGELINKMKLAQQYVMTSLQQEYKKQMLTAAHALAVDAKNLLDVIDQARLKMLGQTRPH
Experiment [12] has as its system Fibrinogen (Alexa647-labelled). In words: Alexa647-fibrinogen binding to printed small molecules – biochemical, small-molecule microarray, 635/667 nm fluorescence, artefact control for SMM control-protein annotation, profiling panel (AID 1131).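 Further: z-score merges 667 nm fluorescence with per-spot signal-to-noise over triplicate slides.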 As to conditions: fibrinogen-A647 binding fluorescence, higher = more signal.
In experiment [13] the target is Follistatin (Homo sapiens) (UniProt P19883). In words: FST protein binding to printed compounds – biochemical, small-molecule microarray, 635/667 nm fluorescence, primary screen (AID 1132). As to conditions: 635 nm fluorescence, higher = more signal.
Sequence of Follistatin (Homo sapiens) (P19883 whole entry, looked up): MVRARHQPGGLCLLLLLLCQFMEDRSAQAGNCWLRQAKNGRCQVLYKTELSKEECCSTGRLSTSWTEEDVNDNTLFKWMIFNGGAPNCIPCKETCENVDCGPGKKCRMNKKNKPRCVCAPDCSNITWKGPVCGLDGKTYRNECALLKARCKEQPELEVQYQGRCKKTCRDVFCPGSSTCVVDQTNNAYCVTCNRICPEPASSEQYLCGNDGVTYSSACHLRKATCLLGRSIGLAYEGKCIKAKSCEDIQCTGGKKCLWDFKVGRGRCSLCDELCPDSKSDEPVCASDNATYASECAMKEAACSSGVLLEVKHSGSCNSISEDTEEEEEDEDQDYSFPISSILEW
Experiment [14] has as its target Fibroblast growth factor 2 (Homo sapiens) (UniProt P09038). In words: basic fibroblast growth factor binding to printed compounds – biochemical, small-molecule microarray, 635/667 nm fluorescence, primary screen (AID 1133). As to conditions: FGF2, fluorescence 635/667, higher = more signal.
Experiment [15] can be described thus: JC-1 mitochondrial potential readout, lung cancer cells – cell-based, A549, JC-1 fluorescence, basal, 24 h, 100 nL, profiling panel (AID 1138).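 Further: A549 lung adenocarcinoma cells under basal conditions with no added stimulus; test concentration not given here.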 As to conditions: higher = more signal.
For another experiment, the system named is Lefty1. Description: Lefty1 protein binding to printed compounds – biochemical, small-molecule microarray, 635/667 nm fluorescence, primary screen (AID 1139). Conditions: fluorescence 635/667, higher = more signal.
Experiment [16] concerns wheat germ agglutinin (Triticum aestivum), Alexa647-labelled. Description: Alexa647-WGA lectin binding to printed small molecules – biochemical, small-molecule microarray, 635/667 nm fluorescence, artefact control for SMM control-protein annotation, profiling panel (AID 1140).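 Further: score merges 667 nm feature emission with signal to noise over triplicate slides.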 Conditions: WGA-A647 binding, 635 nm fluorescence, higher = more signal.
Experiment [17] concerns the target Luciferin 4-monooxygenase (Photinus pyralis) (UniProt P08659). In words: inhibition of purified Photinus pyralis luciferase – biochemical, luminescence, purified enzyme, 2006 set, primary screen (AID 1141).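 Further: cell-free assay with purified firefly luciferase at 100 ng per well in PBS; test concentration not given here.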 Conditions: purified firefly luciferase, SteadyGlo luminescence, 30 min; higher = more signal, called active from +8 up or from −8 down.

Sequence of Fibroblast growth factor 2 (Homo sapiens) (P09038 whole entry, looked up): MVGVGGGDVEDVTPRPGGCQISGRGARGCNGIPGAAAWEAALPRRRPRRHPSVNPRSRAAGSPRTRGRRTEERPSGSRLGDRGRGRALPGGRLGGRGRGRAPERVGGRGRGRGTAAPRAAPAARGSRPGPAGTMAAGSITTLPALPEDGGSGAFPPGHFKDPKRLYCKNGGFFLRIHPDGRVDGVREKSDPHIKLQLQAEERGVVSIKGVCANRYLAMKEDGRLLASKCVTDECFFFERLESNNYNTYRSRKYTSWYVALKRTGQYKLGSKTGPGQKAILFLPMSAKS
Sequence of Concanavalin-A (Canavalia ensiformis) (P02866 whole entry, looked up): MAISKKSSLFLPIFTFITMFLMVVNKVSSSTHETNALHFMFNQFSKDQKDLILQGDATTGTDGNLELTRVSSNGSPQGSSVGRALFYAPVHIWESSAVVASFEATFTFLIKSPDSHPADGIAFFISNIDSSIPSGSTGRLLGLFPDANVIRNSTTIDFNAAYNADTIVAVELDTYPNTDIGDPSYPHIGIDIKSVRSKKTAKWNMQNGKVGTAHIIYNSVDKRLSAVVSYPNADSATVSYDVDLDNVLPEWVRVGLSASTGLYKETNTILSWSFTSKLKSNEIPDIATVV
Sequence of Luciferin 4-monooxygenase (Photinus pyralis) (P08659 whole entry, looked up): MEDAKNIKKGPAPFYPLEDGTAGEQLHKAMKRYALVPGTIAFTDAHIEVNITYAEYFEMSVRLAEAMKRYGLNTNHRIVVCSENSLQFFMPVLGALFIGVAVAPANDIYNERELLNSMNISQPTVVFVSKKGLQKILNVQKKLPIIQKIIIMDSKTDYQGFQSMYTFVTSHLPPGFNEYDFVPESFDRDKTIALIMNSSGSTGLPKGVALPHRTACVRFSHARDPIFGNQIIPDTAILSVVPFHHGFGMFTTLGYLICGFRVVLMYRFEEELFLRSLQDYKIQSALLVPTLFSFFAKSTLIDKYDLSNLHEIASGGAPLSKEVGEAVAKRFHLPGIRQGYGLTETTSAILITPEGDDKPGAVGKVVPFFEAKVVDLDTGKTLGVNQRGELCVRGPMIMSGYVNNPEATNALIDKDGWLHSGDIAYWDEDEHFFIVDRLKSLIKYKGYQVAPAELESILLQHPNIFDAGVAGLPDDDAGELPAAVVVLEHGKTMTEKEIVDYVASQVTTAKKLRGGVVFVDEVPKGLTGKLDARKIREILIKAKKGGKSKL

Regarding `O=C1C2C=CC(C(O)c3cc(C(F)(F)F)cc(C(F)(F)F)c3)N(Nc3ccccc3F)C2C(=O)N1c1ccccc1` (stereo not given), the composite z-score in the experiment with Albumin (Bos taurus) was 1.01; in experiment [2], 0.114; in experiment [3], -0.0005; in experiment [4] it was 0.752; in experiment [5], 2.86; in experiment [6] it was 1.06. Further, the composite z-score in the experiment with Sam68 (KHDRBS1) was 1.01; in experiment [7], -0.217; in experiment [8], 0.443; in experiment [9] it was -0.102; in [10], 1.21; in experiment [11] it was 0.76. Besides, the composite z-score was 0.847 in experiment [12]; 0.21 in experiment [13]; -0.215 in [14]; -0.173 in the experiment on Lefty1; 0.416 in experiment [16]. In addition, the composite Z-score in experiment [1] was -0.147 (inactive). For the same molecule, the z-score in experiment [15] was -1.58; in experiment [17], 0.668 (inactive).

In the case of `COC(=O)[C@@]1(Cc2ccccc2CN=[N+]=[N-])N=C(c2ccc(OCCCO)cc2)O[C@H]1c1ccccc1CN=[N+]=[N-]`, the composite z-score with Albumin (Bos taurus) is -0.747; in experiment [2] it was -0.15; in experiment [3], -0.101; in [4] it was 0.885; in [5], 1.77; in experiment [6] it was 0.017. The composite z-score in the experiment with Sam68 (KHDRBS1) was -0.63; in experiment [7] it was -1.42; in experiment [8], 0.114; in experiment [9], -0.242; in experiment [10], 0.113; in [11], -0.198. Further, the composite z-score was -0.819 in experiment [12]; -0.261 in [13]; -0.167 in experiment [14]; -1.09 in the experiment on Lefty1; 0.495 in experiment [16]. The composite Z-score in [1] was -0.221 (inactive). In addition, the z-score in experiment [15] is -0.546; in [17], -2.23 (inactive).

With `CCCCCCCCCCC(O)C1C=CC2C(=O)N(C)C(=O)C2N1Nc1cc(OC)c(OC)c(OC)c1` (stereo not given), the composite z-score with Albumin (Bos taurus) was 0.869; in experiment [2] it was -0.125; in experiment [3], -0.0521; in experiment [4], 0.0172; in [5], 1.44; in experiment [6], 0.148. Also, the composite z-score with Sam68 (KHDRBS1) was -0.383; in [7], -1.3; in experiment [8], 0.245; in experiment [9], 0.255; in experiment [10], 0.242; in experiment [11], 0.55. Moreover, the composite z-score in experiment [12] is -0.203; in experiment [13], -0.763; in experiment [14], -1.44; in the experiment with Lefty1, -0.946; in experiment [16] it was 0.458. Moreover, in experiment [1], the composite Z-score is 0.776 (inactive). In addition, the z-score was 1.06 in experiment [15] and -0.819 (inactive) in experiment [17].

Turning to `O=C1N(CCS(=O)(=O)c2ccccc2)Cc2ccccc2[C@@H]2OC(c3ccc(OCCCO)cc3)=N[C@]12CCS(=O)(=O)c1ccccc1`, the composite z-score was 0.0789 in the experiment with Albumin (Bos taurus); 0.128 in experiment [2]; 0.123 in experiment [3]; 0.628 in experiment [4]; 2.98 in experiment [5]; 0.638 in experiment [6]. Besides, the composite z-score turned out to be 1.31 in the experiment with Sam68 (KHDRBS1); 1.15 in experiment [7]; 1.11 in experiment [8]; 0.519 in experiment [9]; 1.27 in [10]; 1.2 in experiment [11]. Further, the composite z-score in experiment [12] worked out at 0.645; in experiment [13], 1.41; in [14] it was 1.7; in the experiment with Lefty1, 0.783; in [16], 0.817. Besides, in experiment [1], the composite Z-score was 0.02 (inactive). Also, the z-score is -1.19 in experiment [15] and -2.08 (inactive) in experiment [17].

On to `CC(C)[Si]1(C(C)C)OCc2cc(-c3ccc(-c4ccc(Cl)c(Cl)c4)o3)nc(CCc3ccccc3)c21`, for which the composite z-score in the experiment with Albumin (Bos taurus) is -0.176; in experiment [2] it was -0.0362; in experiment [3], -0.171; in [4] it was 0.384; in [5], 0.587; in [6], 0.112. Moreover, the composite z-score was -0.0975 in the experiment on Sam68 (KHDRBS1); 0.0164 in [7]; -0.843 in experiment [8]; -1.14 in [9]; -0.122 in experiment [10]; 0.164 in experiment [11]. For the same molecule, the composite z-score in experiment [12] is -0.0058; in [13], -0.0289; in experiment [14], -0.11; in the experiment on Lefty1 it was 0.0028; in experiment [16] it was 0.0809. Besides, the composite Z-score in [1] was 0.182 (inactive). In addition, the z-score in experiment [15] was 1.4; in [17] it was -2.45 (inactive).
